A short description of assay [1]: NCI Yeast Anticancer Drug Screen. Data for the rad50 strain (AID 155).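 Note: 0% = growth of vehicle-only cultures of the same strain.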 As to conditions: S. cerevisiae rad50 strain growth inhibition, active compounds read high. Summed up: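 A DNA repair-deficient yeast mutant serves as the test organism; compound-induced growth inhibition is calculated against vehicle-treated cells.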
Assay [2] in a line: NCI Yeast Anticancer Drug Screen. Data for the mec2-1 strain (AID 157). The conditions noted are these: S. cerevisiae mec2-1 strain, active compounds read high. Summed up: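 Readout is yeast growth inhibition, normalised to vehicle-treated controls, in the mec2-1 strain exposed to compound.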
Assay [3] is described as follows: NCI Yeast Anticancer Drug Screen. Data for the sgs1 mgt1 strain (AID 161).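 Note: 0% = growth of cultures given vehicle only.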 The conditions noted are these: S. cerevisiae sgs1 mgt1 strain, active compounds read high. Summed up:
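Growth of a repair-deficient yeast mutant was monitored after compound treatment and expressed as inhibition relative to vehicle-treated cultures.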

A short description of assay [4]: NCI Yeast Anticancer Drug Screen. Data for the cln2 rad14 strain (AID 165).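 Note: 0% = growth equal to vehicle treated cultures.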 The conditions noted are these: S. cerevisiae cln2 rad14 strain, active compounds read high. Put shortly: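 Relative to vehicle controls, growth inhibition of compound-treated cln2 rad14 yeast was recorded.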
Assay [5] can be described thus: NCI Yeast Anticancer Drug Screen. Data for the bub3 strain (AID 167). As to conditions: S. cerevisiae bub3 mutant strain, active compounds read high. Summed up: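 Inhibition values come from growth of compound-treated mutant yeast normalised to vehicle-treated controls.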
A short description of assay [6]: NCI Yeast Anticancer Drug Screen. Data for the mlh1 rad18 strain (AID 175). The conditions noted are these: S. cerevisiae mlh1 rad18 strain growth inhibition, active compounds read high. Put shortly:
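Test agents were incubated with a yeast strain of defined genotype (DNA damage repair defect). Inhibition of growth was derived by comparison with vehicle-exposed cultures.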

The mark [7] stands for this setting: at 5.0 µM (retest, dose inferred, filed as 0.5).
The mark [8] stands for this setting: at 50.0 µM (retest, dose inferred, filed as 5.0).

About 79,000 compounds went through this panel and 15% of them were active in at least one assay; those are over-represented in the sample as a whole. Unmarked numbers belong to inactive results. Active and inactive are the calls of the source. Cut-off read from the data, not from the text of the source: active = growth inhibition above about 70%; inactive = the rest.

Turning to `CC(=O)c1cc(CN(CCCl)CCCl)c(O)c(CN(CCCl)CCCl)c1O`, the growth inhibition was 5% in assay [1] (setting [7]); 12% in assay [1] (setting [8]); 90.5% (active) in assay [1] (at 50.0 µM); -13% in assay [2] (setting [7]); 14% in assay [2] (setting [8]); 77.7% (active) in assay [2] (at 50.0 µM). Besides, the growth inhibition in assay [3] (setting [7]) is 10%; in assay [3] (setting [8]), 34%; in assay [3] (at 50.0 µM), 96.2% (active); in assay [4] (setting [7]) it was 4%; in assay [4] (setting [8]), 6%; in assay [4] (at 50.0 µM), 63.1%. In addition, the growth inhibition was 3% in assay [5] (setting [7]); 6% in assay [5] (setting [8]); 78.6% (active) in assay [5] (at 50.0 µM); -4% in assay [6] (setting [7]); 45% in assay [6] (setting [8]); 89.5% (active) in assay [6] (at 50.0 µM).
On to `Oc1c(Cl)c(Cl)c(O)c(Cl)c1Cl`, for which the growth inhibition in assay [1] (setting [7]) was 65%; in assay [1] (setting [8]), 97% (active); in assay [1] (at 50.0 µM), 99.2% (active); in assay [2] (setting [7]), 35%; in assay [2] (setting [8]) it was 99% (active); in assay [2] (at 50.0 µM) it was 99.3% (active). Besides, the growth inhibition was 37% in assay [3] (setting [7]); 99% (active) in assay [3] (setting [8]); 99.1% (active) in assay [3] (at 50.0 µM); -2% in assay [4] (setting [7]); 80% (active) in assay [4] (setting [8]); 95.7% (active) in assay [4] (at 50.0 µM). The growth inhibition in assay [5] (setting [7]) was 64%; in assay [5] (setting [8]), 97% (active); in assay [5] (at 50.0 µM) it was 99.1% (active); in assay [6] (setting [7]), 47%; in assay [6] (setting [8]), 98% (active); in assay [6] (at 50.0 µM), 98.8% (active).
For `CC1=CC(=O)c2c(O)cccc2C1=O`, the growth inhibition in assay [1] (setting [7]) was 18%; in assay [1] (setting [8]), 100% (active); in assay [1] (at 50.0 µM), 85.8% (active); in assay [2] (setting [7]), 29%; in assay [2] (setting [8]), 99% (active); in assay [2] (at 50.0 µM), 90.1% (active). The growth inhibition was 19% in assay [3] (setting [7]); 99% (active) in assay [3] (setting [8]); 92% (active) in assay [3] (at 50.0 µM); 7% in assay [4] (setting [7]); 99% (active) in assay [4] (setting [8]); 90.3% (active) in assay [4] (at 50.0 µM). Also, the growth inhibition is 23% in assay [5] (setting [7]); 99% (active) in assay [5] (setting [8]); 90.5% (active) in assay [5] (at 50.0 µM); 30% in assay [6] (setting [7]); 98% (active) in assay [6] (setting [8]); 89% (active) in assay [6] (at 50.0 µM).
As to `O=C(CCCc1ccccc1)[O][Hg][c]1ccccc1`, the growth inhibition is 99% (active) in assay [1] (setting [7]); 99% (active) in assay [1] (setting [8]); 99.7% (active) in assay [1] (at 50.0 µM); 100% (active) in assay [2] (setting [7]); 99% (active) in assay [2] (setting [8]); 99.7% (active) in assay [2] (at 50.0 µM). Also, the growth inhibition in assay [3] (setting [7]) is 98% (active); in assay [3] (setting [8]), 99% (active); in assay [3] (at 50.0 µM), 99.6% (active); in assay [4] (setting [7]), 99% (active); in assay [4] (setting [8]), 99% (active); in assay [4] (at 50.0 µM) it was 99.2% (active). Further, the growth inhibition in assay [5] (setting [7]) was 99% (active); in assay [5] (setting [8]), 99% (active); in assay [5] (at 50.0 µM), 99.2% (active); in assay [6] (setting [7]) it was 99% (active); in assay [6] (setting [8]), 99% (active); in assay [6] (at 50.0 µM), 99% (active).
Turning to `CC(=O)c1ccccc1O.CO.CO.[Cl][Ta][Cl]`, the growth inhibition was 1% in assay [1] (setting [7]); 1% in assay [1] (setting [8]); -13% in assay [1] (at 50.0 µM); 15% in assay [2] (setting [7]); -7% in assay [2] (setting [8]); -5.75% in assay [2] (at 50.0 µM). The growth inhibition in assay [3] (setting [7]) was -14%; in assay [3] (setting [8]) it was 0%; in assay [3] (at 50.0 µM), -9.65%; in assay [4] (setting [7]), -7%; in assay [4] (setting [8]), -6%; in assay [4] (at 50.0 µM) it was 33.9%. For the same compound, the growth inhibition is -1% in assay [5] (setting [7]); -5% in assay [5] (setting [8]); 3.45% in assay [5] (at 50.0 µM); -6% in assay [6] (setting [7]); 1% in assay [6] (setting [8]); -10.2% in assay [6] (at 50.0 µM).
As for `NCCNCCN1CC1`, the growth inhibition in assay [1] (setting [7]) was -2%; in assay [1] (setting [8]), 0%; in assay [1] (at 50.0 µM), 64.9%; in assay [2] (setting [7]), 1%; in assay [2] (setting [8]), 1%; in assay [2] (at 50.0 µM), 0.35%. The growth inhibition in assay [3] (setting [7]) is 1%; in assay [3] (setting [8]), -1%; in assay [3] (at 50.0 µM) it was 39.9%; in assay [4] (setting [7]) it was -2%; in assay [4] (setting [8]), -3%; in assay [4] (at 50.0 µM), 19.1%. Moreover, the growth inhibition in assay [5] (setting [7]) was -1%; in assay [5] (setting [8]), -6%; in assay [5] (at 50.0 µM) it was 33%; in assay [6] (setting [7]) it was -1%; in assay [6] (setting [8]), -1%; in assay [6] (at 50.0 µM) it was 40%.
On to `Nc1ccc([As]=[As]c2ccc(N)cc2)cc1` (stereo not given), for which the growth inhibition was -14% in assay [1] (setting [7]); 71% (active) in assay [1] (setting [8]); 73.7% (active) in assay [1] (at 50.0 µM); 2% in assay [2] (setting [7]); 91% (active) in assay [2] (setting [8]); 96.6% (active) in assay [2] (at 50.0 µM). Moreover, the growth inhibition in assay [3] (setting [7]) is -16%; in assay [3] (setting [8]), 68%; in assay [3] (at 50.0 µM) it was 50.2%; in assay [4] (setting [7]) it was 2%; in assay [4] (setting [8]), 67%; in assay [4] (at 50.0 µM) it was 91.2% (active). The growth inhibition in assay [5] (setting [7]) is 3%; in assay [5] (setting [8]), 91% (active); in assay [5] (at 50.0 µM) it was 97.2% (active); in assay [6] (setting [7]), -1%; in assay [6] (setting [8]), 86% (active); in assay [6] (at 50.0 µM), 90.8% (active).
Consider `O=C(O)C(F)(F)C(F)(F)C(=O)O`, for which the growth inhibition is 8% in assay [1] (setting [7]); -3% in assay [1] (setting [8]); 0.35% in assay [1] (at 50.0 µM); 3% in assay [2] (setting [7]); 0% in assay [2] (setting [8]); -1.4% in assay [2] (at 50.0 µM). Moreover, the growth inhibition is -5% in assay [3] (setting [7]); -2% in assay [3] (setting [8]); 4.8% in assay [3] (at 50.0 µM); 6% in assay [4] (setting [7]); 1% in assay [4] (setting [8]); -16.1% in assay [4] (at 50.0 µM). Moreover, the growth inhibition in assay [5] (setting [7]) is 5%; in assay [5] (setting [8]), 26%; in assay [5] (at 50.0 µM), -3.15%; in assay [6] (setting [7]), 5%; in assay [6] (setting [8]), -2%; in assay [6] (at 50.0 µM), 5.25%.
As to `CC(Br)C(=O)C(CCN(C)C)(c1ccccc1)c1ccc(Br)s1` (stereo not given), the growth inhibition is -9% in assay [1] (setting [7]); 13% in assay [1] (setting [8]); 4% in assay [1] (at 50.0 µM); -9% in assay [2] (setting [7]); -6% in assay [2] (setting [8]); 0.55% in assay [2] (at 50.0 µM). In addition, the growth inhibition was -25% in assay [3] (setting [7]); 10% in assay [3] (setting [8]); 0.8% in assay [3] (at 50.0 µM); -12% in assay [4] (setting [7]); 2% in assay [4] (setting [8]); 80.6% (active) in assay [4] (at 50.0 µM). Also, the growth inhibition is -11% in assay [5] (setting [7]); -5% in assay [5] (setting [8]); 16.1% in assay [5] (at 50.0 µM); -6% in assay [6] (setting [7]); 14% in assay [6] (setting [8]); 11.9% in assay [6] (at 50.0 µM).
As for `CCOP(=S)(OCC)SSSP(=S)(OCC)OCC`, the growth inhibition in assay [1] (setting [7]) was 6%; in assay [1] (setting [8]), 71% (active); in assay [1] (at 50.0 µM) it was 1.6%; in assay [2] (setting [7]) it was 5%; in assay [2] (setting [8]) it was 62%; in assay [2] (at 50.0 µM) it was 57.8%. In addition, the growth inhibition in assay [3] (setting [7]) was 7%; in assay [3] (setting [8]), 78% (active); in assay [3] (at 50.0 µM) it was 15.7%; in assay [4] (setting [7]), 5%; in assay [4] (setting [8]), 20%; in assay [4] (at 50.0 µM), 65.8%. In addition, the growth inhibition is 2% in assay [5] (setting [7]); 84% (active) in assay [5] (setting [8]); 70% (active) in assay [5] (at 50.0 µM); 4% in assay [6] (setting [7]); 49% in assay [6] (setting [8]); 33.9% in assay [6] (at 50.0 µM).
